TGFb SMAD3 inh = blocks TGF-b signaling; HepG2 CAGA-GFP TGF-b/SMAD3 reporter, GFP fluorescence, 18 h; TGF-beta stimulated, 500 pg/mL final; Potency, µM (doses to about 46.1 µM), for the others: top-dose activity, negative = inhibition, hits mostly inhibitors; actives 1.2% (n = 410,000); further: on the % scale 0 is the no-effect control and ±100 the full control effect; nearly all actives have a fitted effect of over 65% in size
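Inhibition was scored as loss of TGF-beta-induced (500 pg/mL final, 18 hours, 37 degrees C) GFP in HEPG2 cells carrying a CAGA-GFP reporter, in DMEM with 1% FBS. Well GFP was summed per cell; Activity was normalised to unstimulated and stimulated DMSO wells, then concentration-response fitting.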
DT40 TDP1 CPT = growth inhibition of DT40 Tdp1-/-;hTDP1 cells with camptothecin (screen for TDP1 inhibitors). chicken DT40 Tdp1-/-;hTDP1 cells + 20 nM CPT, ATP luminescence, 48 h. actives 12% (n = 420,000). Potency, µM (doses to about 46.2 µM), for the others: at the top dose activity change, negative = growth inhibition, hits mostly inhibitors; further: on the % scale 0 is the no-effect control and ±100 the full control effect; nearly all actives have a fitted effect of over 55% in size
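Chicken DT40 Tdp1-/- cells stably complemented with human TDP1 were seeded at 400 cells/well in medium containing 20 nM camptothecin, exposed to pin-transferred compounds, and grown at 37 °C for at least 48 hr. Viability was read as ATP luminescence.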
DT40 TDP1 no CPT = qHTS for Inhibitors of human tyrosyl-DNA phosphodiesterase 1 (TDP1): qHTS in cells in absence of CPT | DT40 Tdp1-/- hTDP1 cells, no CPT, ATP luminescence, 48 h | actives 15% (n = 420,000) | Potency, µM (highest dose often 46.2 µM), for inactives: at the highest dose activity change, negative = growth inhibition, actives largely listed as inhibitors | AID 686978, 2013; further: on the % scale 0 is the no-effect control and ±100 the full control effect; nearly all actives have a fitted effect of over 55% in size
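No-CPT arm: Tdp1-/-;hTDP1 DT40 cells (400/well) plus compounds, incubated ≥48 hr at 37 °C. Readout CellTiter-Glo luminescence.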
S2 tox = viability counter-screen for ATXN expression inhibitors | actives 0.49% (n = 400,000) | S2 cells (HEK-293 line with an ATXN2-luciferase reporter) viability, CellTiter-Fluor protease fluorescence, 24 h | Potency, µM (highest dose often 56.7 µM), hits mostly cytotoxic; further: nearly all actives have a fitted effect of over 40% in size
HepG2 tox = counter-screen for TGF-b inhibitors: cytotoxicity in HepG2 cells. Potency, µM (titrated, usually from 46.1 µM), for the others: at the top dose activity change, negative = cytotoxicity, hits mostly cytotoxic. actives 0.76% (n = 410,000). HepG2 CAGA-GFP viability, ATP luminescence, 18 h
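CellTiter-Glo luminescence gave cytotoxicity after 18 hours at 37 degrees C. The cells were HepG2 CAGA-GFP in 1% FBS DMEM, stimulated with 500 pg/mL TGF-beta after compound addition. %Activity was normalised to no-cell wells (complete cell-killing) and DMSO (no toxicity), and curves were fitted and classified.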
ATXN2 expr inh = ATXN2 expression inhibition | HEK-293 ATXN2-luciferase reporter, luminescence, 24 h | Potency, µM (doses to about 57 µM), for the others: at the highest dose activity change, negative = inhibition, most hits filed as inhibitors | actives 0.72% (n = 360,000); further: on the % scale 0 is the no-effect control and ±100 the full control effect; nearly all actives have a fitted effect of over 55% in size
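ATXN2-luciferase reporter cells (luciferase flanked by upstream and downstream ATXN2 gene portions) were treated 24 h at 37 °C with compounds at up to 57 uM. SteadyGlo luminescence gave expression; GF-AFC fluorescence gave viability.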
* = called active by the depositor. In the library only some 17% were active in any assay of this set; here they are far more common. The call rests on the fitted dose curve; in most records, active means well fitted curve in the direction sought with a large enough effect; inconclusive means small, poorly fitted or top-dose-only effect, or another doubt; inactive means no such curve, though single readings can be large; an effect the other way counts as inactive or inconclusive. Potency means the concentration at half of the fitted maximal effect.

Results for CCOc1ccc(CN(C(=O)c2cc(=O)c3cc(C)cc(C)c3o2)C2CCS(=O)(=O)C2)cc1 (stereo unspecified) ?
TGFb SMAD3 inh: 7%; DT40 TDP1 CPT: inconclusive; DT40 TDP1 no CPT: inconclusive; S2 tox: inconclusive; HepG2 tox: 3%; ATXN2 expr inh: -10%

How did OC(COc1ccc2c(c1)CCC2)Cn1cnc2ccccc21 (stereo unspecified) do in these assays?
TGFb SMAD3 inh: inconclusive; DT40 TDP1 CPT: 10µM*; DT40 TDP1 no CPT: 18µM*; S2 tox: inactive; HepG2 tox: 3%; ATXN2 expr inh: 43%

What do the screens show for `CN(C)c1ccc(/C=C/c2sc3ccccc3[n+]2CCCCI)cc1`?
TGFb SMAD3 inh: inconclusive; DT40 TDP1 CPT: 0.56µM*; DT40 TDP1 no CPT: 0.71µM*; HepG2 tox: -30%

Results for CC1=C(C(=O)Nc2cc3cn[nH]c3cc2F)C(c2ccc(C(F)(F)F)cc2)CC(=O)N1 (stereo unspecified) ?
ATXN2 expr inh: 2%

How did COc1cc(/C=C(/C#N)C(=O)Nc2ccc(Cl)cc2)ccc1Oc1nc(Cl)ncc1F do in these assays?
TGFb SMAD3 inh: -10%; DT40 TDP1 CPT: 9.2µM*; DT40 TDP1 no CPT: -27%; S2 tox: inconclusive; HepG2 tox: -1%; ATXN2 expr inh: -34%

Results for CCSc1nc(-c2ccccc2)nc(C(Cl)Cl)n1 ?
TGFb SMAD3 inh: 5.6µM*; DT40 TDP1 CPT: 1.8µM*; DT40 TDP1 no CPT: 8.2µM*; S2 tox: inconclusive; HepG2 tox: 7.1µM*; ATXN2 expr inh: inconclusive

What do the screens show for `CCOC(=O)/C=c1\s/c(=C\c2ccc3cc(OC)ccc3c2)c(=O)n1CC(=O)NCC1CCCO1` (stereo unspecified)?
TGFb SMAD3 inh: 7%; DT40 TDP1 CPT: 9.2µM*; DT40 TDP1 no CPT: 6.5µM*; S2 tox: inactive; HepG2 tox: -2%; ATXN2 expr inh: inconclusive

How did O=C(CN1C(=O)NC2(CCCC2)C1=O)NCCN1C(=O)S/C(=C\c2ccccc2F)C1=O do in these assays?
TGFb SMAD3 inh: 0%; DT40 TDP1 CPT: inconclusive; DT40 TDP1 no CPT: inconclusive; S2 tox: inactive; HepG2 tox: 0%; ATXN2 expr inh: 47%

Results for O=C(Cc1cccs1)N(c1ccc(Br)cc1)C1C=CS(=O)(=O)C1 (stereo unspecified) ?
TGFb SMAD3 inh: 3%; DT40 TDP1 CPT: 16µM*; DT40 TDP1 no CPT: inconclusive; S2 tox: inactive; HepG2 tox: -2%; ATXN2 expr inh: 2%

What do the screens show for `CCOc1ccccc1N(CC(=O)Nc1cc(OC)ccc1OC)S(=O)(=O)c1ccccc1`?
TGFb SMAD3 inh: 2%; DT40 TDP1 CPT: inconclusive; DT40 TDP1 no CPT: inconclusive; S2 tox: inactive; HepG2 tox: 7%; ATXN2 expr inh: -17%

Results for CC(C)(C)C(=O)Nc1cccc(C(=O)OCc2cc(=O)n3nc(C4CCCCC4)sc3n2)c1 ?
TGFb SMAD3 inh: inconclusive; DT40 TDP1 CPT: 5%; DT40 TDP1 no CPT: -3%; HepG2 tox: 2%

Results for CC(=O)Nc1ccc(S(=O)(=O)N2CCC(n3c(C)nc4cccnc43)CC2)cc1 ?
TGFb SMAD3 inh: -32%; DT40 TDP1 CPT: inconclusive; DT40 TDP1 no CPT: inconclusive; S2 tox: inactive; HepG2 tox: -5%; ATXN2 expr inh: 7%

How did O=C(Nc1cnn(Cc2ccc(Cl)cc2)c1)c1cnccn1 do in these assays?
TGFb SMAD3 inh: 18%; DT40 TDP1 CPT: -26%; DT40 TDP1 no CPT: -9%; S2 tox: inactive; HepG2 tox: -25%; ATXN2 expr inh: 3%

What do the screens show for `O=C(c1ccco1)N1CCN(S(=O)(=O)c2cccc(Cl)c2)CC1`?
TGFb SMAD3 inh: -14%; DT40 TDP1 CPT: 6%; DT40 TDP1 no CPT: -3%; S2 tox: inactive; HepG2 tox: 1%; ATXN2 expr inh: -27%
